The values below come from PubChem BioAssay (EPA / NIEHS).

Experiment [1] deals with Peroxisome proliferator-activated receptor gamma (Homo sapiens) (UniProt P37231). Put plainly: OT_PPARg_PPARgSRC1_0480: Odyssey Thera (OT) 8-hour Protein-Complementation Assay for Peroxisome Proliferator-activated Receptor Gamma / SRC-1 Co-activator (AID 2283387). The method, boiled down: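 Split-YFP (IFP1/IFP2) PPARg/SRC-1 reporter, HEK293T, 37 °C, 5% CO2; 8 h compound; formaldehyde fix + Draq5; high-content imaging, N/C ratio, ≥350 cells/image, positive direction vs DMSO.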

Experiment [2] shares this target. The experiment is described as follows: OT_PPARg_PPARgSRC1_1440: Odyssey Thera (OT) 24-hour Protein-Complementation Assay for Peroxisome Proliferator-activated Receptor Gamma/ SRC-1 Co-activator (AID 2283388). The method, boiled down:
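HEK293T cells transiently transfected with PPARg and SRC-1 fused via (Gly4Ser)2 linker to split Venus YFP fragments (IFP1/IFP2) were dosed 24 h; fixed, Draq5-stained, imaged at 488/635 nm; nuclear/cytoplasmic fluorescence ratio scored versus DMSO baseline, gain-of-signal.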

The target in experiment [3] is Retinoic acid receptor RXR-alpha (Homo sapiens) (UniProt P19793). The experiment is described as follows: OT_NURR1_NURR1RXRa_1440: Odyssey Thera (OT) 24-hour HEK293T Protein Complementation Assay for Nurr1/retinoid X receptor (RXR) (AID 2283386). The method, boiled down:
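Gain in fluorescence, fitted relative to DMSO, reflects Nurr1–RXRα association in HEK293T cells after 24 h dosing. Bait and prey are each linked to a reporter-protein fragment that reassembles on interaction.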

Experiment [4] can be described thus: CEETOX_H295R_11DCORT: CeeTox H295R High-throughput Steroidogenesis Assay for 11-Deoxycortisol (11DCORT) (AID 2283432; active means hit-call score of the fitted dose curve at least 0.9, where 1 is the maximum; inactive means score below 0.9;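 on AC50: 11-deoxycortisol secreted into the medium measured by LC-MS/MS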). Particulars: actives raise or lower the signal. The method, boiled down:
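Steroidogenesis in human H295R cells: 48 h chemical exposure after forskolin priming, 11-deoxycortisol measured by LC-MS/MS.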

A short description of experiment [5]: CEETOX_H295R_OHPREG: CeeTox H295R High-throughput Steroidogenesis Assay for OH-Pregnenolone (OHPREG) (AID 2283434; active means hit-call score of the fitted dose curve at least 0.9, where 1 is the maximum; inactive means score below 0.9). Particulars: actives raise or lower the signal. The method, boiled down: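 H295R, 10 uM forskolin pre-stim 48 h; test chemical 48 h, 0.1% DMSO final. MTBE extraction, reverse-phase C18 HPLC-ESI+ MS/MS of medium. Gain/loss vs DMSO; viability by MTT in same wells.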

Experiment [6] can be described thus: CEETOX_H295R_OHPROG: CeeTox H295R High-throughput Steroidogenesis Assay for OH-Progesterone (OHPROG) (AID 2283435; active means hit-call score of the fitted dose curve at least 0.9, where 1 is the maximum; inactive means score below 0.9;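 on AC50: 17alpha-hydroxyprogesterone secreted into medium measured by HPLC-MS/MS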). Particulars: actives raise or lower the signal. The method, boiled down:
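Medium steroid levels read by LC-MS/MS after 48 h chemical treatment (0.1% DMSO) of human adrenal H295R cells that had been forskolin-primed (10 uM, 48 h). Gain or loss fitted against DMSO; MTT cytotoxicity checked per well.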

The nature of experiment [7]: CEETOX_H295R_CORTIC: CeeTox H295R High-throughput Steroidogenesis Assay for Corticosterone (CORTIC) (AID 2283437; active means hit-call score of the fitted dose curve at least 0.9, where 1 is the maximum; inactive means score below 0.9;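 further: corticosterone secreted into medium quantified by mass spectrometry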). Conditions: actives raise or lower the signal. The method, boiled down: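 48 h forskolin (10 uM) prestim, then 48 h chemical exposure, final DMSO 0.1%. Readout: corticosterone in medium by LC-MS/MS after MTBE extraction. Gain/loss fit vs DMSO; MTT viability in same wells.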

Experiment [8] in a line: CEETOX_H295R_CORTISOL: CeeTox H295R High-throughput Steroidogenesis Assay for Cortisol (AID 2283438; active means hit-call score of the fitted dose curve at least 0.9, where 1 is the maximum; inactive means score below 0.9;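 further: cortisol secreted into medium quantified by LC-MS/MS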). Conditions: actives raise or lower the signal. The method, boiled down: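 Cortisol measured by HPLC-MS/MS after MTBE extraction of medium from H295R cells exposed 48 h to chemical (0.1% DMSO), following 48 h prestimulation with 10 uM forskolin. Viability assessed by MTT in the same wells.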

Experiment [9] can be described thus: CEETOX_H295R_DOC: CeeTox H295R High-throughput Steroidogenesis Assay for DOC (AID 2283439; active means hit-call score of the fitted dose curve at least 0.9, where 1 is the maximum; inactive means score below 0.9). Particulars: actives raise or lower the signal. The method, boiled down: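 11-Deoxycorticosterone quantified in medium by MTBE extraction and HPLC-MS/MS after 48 h chemical exposure (0.1% DMSO) of forskolin-primed (10 uM, 48 h) H295R cells. Same-well MTT viability; data fitted bidirectionally against DMSO.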

A short description of experiment [10]: CEETOX_H295R_ANDR: CeeTox H295R High-throughput Steroidogenesis Assay for Androstenedione (ANDR) (AID 2283436; active means hit-call score of the fitted dose curve at least 0.9, where 1 is the maximum; inactive means score below 0.9;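 further: human H295R adrenal cells exposed for 48 h with androstenedione measured in medium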). Conditions: actives raise or lower the signal. The method, boiled down: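 48 h chemical exposure, H295R cells, DMEM/F12 + ITS+ and Nu-Serum. Medium androstenedione: MTBE extraction, C18 reverse-phase HPLC, ESI+ MS/MS. Fit bidirectional vs DMSO; MTT viability in same wells.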

Molecules are shown by their SMILES. Records with an inconclusive call do not appear. Where a structure was tested more than once in an assay, its records may differ in their call. Activity calls are given as the source filed them. How the source made its calls, unless noted: active means hit-call score of the fitted dose curve at least 0.9, where 1 is the maximum; inconclusive means response in the unintended direction; inactive means score below 0.9.

Sequence of Peroxisome proliferator-activated receptor gamma (Homo sapiens) (P37231 whole entry, looked up): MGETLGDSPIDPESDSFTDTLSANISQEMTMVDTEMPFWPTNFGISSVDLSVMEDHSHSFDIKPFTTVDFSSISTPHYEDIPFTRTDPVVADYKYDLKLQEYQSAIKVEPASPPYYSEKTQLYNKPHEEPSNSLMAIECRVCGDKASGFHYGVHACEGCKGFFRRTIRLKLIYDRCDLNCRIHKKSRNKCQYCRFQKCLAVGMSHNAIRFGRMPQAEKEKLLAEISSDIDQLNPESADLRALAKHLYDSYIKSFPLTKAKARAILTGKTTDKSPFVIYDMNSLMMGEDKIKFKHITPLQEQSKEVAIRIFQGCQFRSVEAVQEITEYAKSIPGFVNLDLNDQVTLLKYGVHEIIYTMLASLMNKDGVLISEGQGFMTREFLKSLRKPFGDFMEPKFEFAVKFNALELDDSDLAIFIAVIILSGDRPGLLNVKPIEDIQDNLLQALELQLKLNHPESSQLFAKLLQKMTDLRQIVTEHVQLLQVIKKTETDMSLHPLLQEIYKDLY
Sequence of Retinoic acid receptor RXR-alpha (Homo sapiens) (P19793 whole entry, looked up, the tested form may be a part): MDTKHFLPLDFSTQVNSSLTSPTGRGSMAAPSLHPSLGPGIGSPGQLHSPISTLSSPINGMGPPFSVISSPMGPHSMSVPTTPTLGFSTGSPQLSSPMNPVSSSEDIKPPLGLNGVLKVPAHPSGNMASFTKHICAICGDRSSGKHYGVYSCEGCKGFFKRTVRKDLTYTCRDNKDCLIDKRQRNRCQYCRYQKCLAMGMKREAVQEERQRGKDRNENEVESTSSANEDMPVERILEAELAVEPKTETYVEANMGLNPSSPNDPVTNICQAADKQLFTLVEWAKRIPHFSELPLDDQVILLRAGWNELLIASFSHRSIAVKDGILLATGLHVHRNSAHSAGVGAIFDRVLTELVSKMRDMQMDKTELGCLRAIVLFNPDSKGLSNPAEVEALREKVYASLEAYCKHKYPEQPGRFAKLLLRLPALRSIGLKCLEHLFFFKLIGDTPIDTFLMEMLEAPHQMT

For the compound `CCCCC(CC)COC(=O)c1ccccc1C(=O)OCC(CC)CCCC` (configuration not stated), the outcome in [1] and in experiment [2] was inactive.

Turning to `OC(c1ccc(Cl)cc1)(c1cncnc1)c1ccccc1Cl` (configuration not stated), the result in [1] and in experiment [2] was inactive.

Consider `CCCN(CCC)c1c([N+](=O)[O-])cc(S(N)(=O)=O)cc1[N+](=O)[O-]`, for which the result in experiment [1] and in experiment [2] was inactive.

As for `N#Cc1nn(-c2c(Cl)cc(C(F)(F)F)cc2Cl)c(N)c1S(=O)C(F)(F)F` (configuration not stated), the call in experiment [1] and in [2] was inactive.

Consider `CCCCOC(=O)c1ccccc1C(=O)OCCCC`, for which the compound was called inactive in experiment [1] and in experiment [2].

On to `O=C(Nc1ccccc1)Nc1ccnc(Cl)c1`, for which the compound was called inactive in [1] and in [2].

On to `CC(Oc1ccc(Cl)cc1Cl)C(=O)O` (configuration not stated), for which the outcome in experiment [1] and in [2] was inactive.

Consider `COc1cnc(OC)n2nc(NS(=O)(=O)c3c(OCC(F)F)cccc3C(F)(F)F)nc12`, for which the result in experiment [3], in experiment [1] and in experiment [2] was inactive.

Consider `COP(N)(=O)SC` (configuration not stated), for which the call in experiment [1] and in [2] was inactive.

As for `COc1ccc(C(c2ccc(OC)cc2)C(Cl)(Cl)Cl)cc1`, the compound was classed as inactive in experiment [1] and in experiment [2].

Consider `CO/C=C(/C(=O)OC)c1ccccc1Oc1cc(Oc2ccccc2C#N)ncn1`, for which the outcome in experiment [1] and in experiment [2] was inactive.

Turning to `O=C(O)COc1nc(Cl)c(Cl)cc1Cl`, the outcome in experiment [1] and in experiment [2] was inactive.

In the case of `CS/C(C)=N/OC(=O)N(C)SN(C)C(=O)O/N=C(\C)SC`, the outcome in experiment [1] and in [2] was inactive.

For the compound `COC(=O)C(C)Oc1ccc(Oc2ccc(Cl)cc2Cl)cc1` (configuration not stated), the compound was called inactive in experiment [1] and in experiment [2].

For the compound `COC(=O)c1ccccc1C(=O)OC`, the call in experiment [1] and in experiment [2] was inactive.

`CON(C)C(=O)Nc1ccc(Cl)c(Cl)c1`: the result in [3], in experiment [1], in experiment [2], in experiment [4], in experiment [5] and in [6] was inactive. In addition, the compound was called inactive in experiment [7], in experiment [8] and in experiment [9].

Consider `COC(=O)N(OC)c1ccccc1COc1ccn(-c2ccc(Cl)cc2)n1`, for which the compound was called inactive in [1] and in experiment [2].

For `CC(C)C1(C)N=C(c2nc3ccccc3cc2C(=O)O)NC1=O` (configuration not stated), the result in experiment [1] and in [2] was inactive.

With `Cc1ccc(-c2c(Cl)nc(C#N)n2S(=O)(=O)N(C)C)cc1`, the outcome in experiment [1] and in [2] was inactive.

`CCCCNC(=O)OCC#CI`: the compound was called inactive in experiment [1] and in experiment [2].

As for `CNC(=O)ON=CC(C)(C)SC`, the call in experiment [1] and in experiment [2] was inactive.

In the case of `C#CCOS(=O)OC1CCCCC1Oc1ccc(C(C)(C)C)cc1` (configuration not stated), the outcome in [1] and in experiment [2] was inactive.

Consider `N#Cc1cc(Br)c(O)c(Br)c1`, for which the outcome in experiment [1] and in experiment [2] was inactive.

With `CCc1nn(C)c(C(=O)NCc2ccc(C(C)(C)C)cc2)c1Cl`, the call in [1] and in [2] was inactive.

In the case of `C=CCC1=C(C)[C@@H](OC(=O)[C@@H]2[C@@H](C=C(C)C)C2(C)C)CC1=O`, the compound was called inactive in experiment [1] and in experiment [2].

As to `COC(=O)C=C(C)OP(=O)(OC)OC`, the outcome in [1] and in [2] was inactive.

On to `CC1COC(Cn2cncn2)(c2ccc(Oc3ccc(Cl)cc3)cc2Cl)O1` (configuration not stated), for which the result in experiment [1], in [2], in [4], in experiment [5] and in experiment [7] was inactive. The figures for the AC50 in experiment [6], in [8] and in experiment [9] were 0.5 µM (active), 0.372 µM (active) and 0.334 µM (active), respectively.

As for `CNC(=S)S`, the call in experiment [1], in experiment [2], in [4], in [5], in [6] and in [7] was inactive. Further, the call in experiment [8] and in [9] was inactive.

In the case of `Oc1ccccc1-c1ccccc1`, the compound was called inactive in [1], in experiment [2], in experiment [5] and in [6]. Also, the AC50 in experiment [6] was 71.8 µM (active).

Take `CCCCNC(=O)n1c(NC(=O)OC)nc2ccccc21`: the call in [1], in [2], in experiment [4], in experiment [5], in experiment [6] and in [10] was inactive. The call in experiment [7], in experiment [8] and in [9] was inactive.

For `COc1nc(NC(C)C)nc(NC(C)C)n1`, the call in experiment [1], in experiment [2], in experiment [4], in experiment [5], in [6] and in experiment [7] was inactive. The result in experiment [8] and in [9] was inactive.

For `CCON=C(CC)C1=C(O)CC(c2c(C)cc(C)cc2C)CC1=O` (configuration not stated), the compound was classed as inactive in [1], in experiment [2], in experiment [4], in experiment [5], in experiment [6] and in experiment [10]. The compound was called inactive in [7], in [8] and in experiment [9].

As to `C=CC1(C)OC(=O)N(c2cc(Cl)cc(Cl)c2)C1=O` (configuration not stated), the compound was called inactive in [1], in [2], in experiment [5], in experiment [7] and in [8]. In addition, the concentration at half-maximal activity (AC50) in experiment [4] is 25.6 µM (active); in experiment [6] it was 22.6 µM (active); in [9], 11.3 µM (active).

With `CC(C)(C)c1ccc(CSc2cnn(C(C)(C)C)c(=O)c2Cl)cc1`, the result in [1] and in experiment [2] was inactive.
